The values below come from PubChem BioAssay (EPA / NIEHS).

A word on the AC50: it is the concentration at which the activity in the assay is half-maximal.

More than one record can exist for a structure, and the calls need not agree. Activity calls are given as the source filed them. The calls were made as follows: active = hit-call score of the fitted dose curve at least 0.9, where 1 is the maximum; inactive = score below 0.9.

Chain of E-selectin (Homo sapiens) (P16581 whole entry, looked up): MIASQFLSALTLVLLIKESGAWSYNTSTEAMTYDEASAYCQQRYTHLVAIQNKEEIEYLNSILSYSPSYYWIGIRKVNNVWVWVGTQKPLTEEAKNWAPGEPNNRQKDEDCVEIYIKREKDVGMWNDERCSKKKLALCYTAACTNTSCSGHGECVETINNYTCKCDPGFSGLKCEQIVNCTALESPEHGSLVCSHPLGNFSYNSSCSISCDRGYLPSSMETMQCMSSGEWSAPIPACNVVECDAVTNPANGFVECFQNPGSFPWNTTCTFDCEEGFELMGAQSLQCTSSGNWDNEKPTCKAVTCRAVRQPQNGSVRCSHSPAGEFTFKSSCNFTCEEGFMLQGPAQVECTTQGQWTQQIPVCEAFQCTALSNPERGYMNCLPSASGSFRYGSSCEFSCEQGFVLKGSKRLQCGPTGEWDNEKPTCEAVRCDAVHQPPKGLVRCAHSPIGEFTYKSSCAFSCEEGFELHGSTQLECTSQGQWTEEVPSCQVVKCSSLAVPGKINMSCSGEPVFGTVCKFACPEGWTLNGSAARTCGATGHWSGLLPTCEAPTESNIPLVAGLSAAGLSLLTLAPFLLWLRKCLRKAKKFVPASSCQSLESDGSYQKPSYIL

Read-out in the experiment: E-selectin (Homo sapiens) (UniProt P16581)
Put plainly: BSK_SAg_Eselectin: BioMAP Diversity Plus: SAg Assay for Eselectin Biomarker Activity (AID 2283091). Conditions: primary human HUVEC with PBMC; actives raise or lower the signal. The method, then:
BSK_SAg is a cell-based, multiplexed-readout assay that uses umbilical vein endothelium and peripheral blood mononuclear cells, a human vascular primary cell co-culture, with measurements taken at 24 hours after chemical dosing in a 96-well plate.BSK_SAg_Eselectin is an assay component measured in the BSK_SAg assay. It measures E-selectin antibody related to regulation of gene expression using ELISA technology.Data from the assay component BSK_SAg_Eselectin was analyzed into 1 assay endpoint. This assay endpoint, BSK_SAg_Eselectin, was analyzed with bidirectional fitting relative to DMSO as the negative control and baseline of activity. Using a type of binding reporter, gain or loss-of-signal activity can be used to understand changes in the signaling as they relate to the gene SELE. Furthermore, this assay endpoint can be referred to as a primary readout, because this assay has produced multiple assay endpoints where this one serves a signaling function. To generalize the intended target to other relatable targets, this assay endpoint is annotated to the cell adhesion molecules intended target family, where the subfamily is selectins.
The levels of cell surface (or secreted, indicated by the prefix "s") biomarker endpoints were measured by ELISA. Overt cytotoxicity to cells in confluent adherent cultures (all systems other than the BT system) was assessed by measuring total protein levels using sulforhodamine B (SRB) staining in parallel cultures at the time of biomarker measurements, indicated as SRB endpoints. For proliferation assays for adherent cell types, individual cell types are cultured at sub-confluence and relative cell numbers quantified by SRB staining at time points optimized for each system (48 h: 3C and CASM3C systems; 72 h: BT and HDF3CGF systems; 96 h: SAg system). SRB was performed by staining cells with 0.1% SRB after fixation with 10% TCA and reading wells at 560 nm.Viability and proliferation of PBMC (T cells) was quantified by Alamar Blue reduction for the SAg and BT systems. For PBMC viability (referred to as PBMC Cytotoxicity within the assay endpoint names), cells were plated (75,000/well in a 96-well plate) and then chemical samples added for 1 h before addition of activators, SEB and TSST-1 (20 ng/mL final concentration each). Cells were incubated for 90 h. Then, Alamar Blue (20 uL/well) (Invitrogen, Cat DAL1100) was added for 6 h, and the plates were read with a fluorescence microplate reader at 546/580 nm (excitation/emission). For PBMC proliferation, cells were plated and activated as above but incubated for only 16 h prior to addition of Alamar Blue. Plates were read after 6 h.
`O=[N+]([O-])c1ccc2c3c(cccc13)CC2`: the result was inactive.
In the case of `COP(=S)(OC)Oc1ccc(S(=O)(=O)N(C)C)cc1`, the outcome was inactive.
Turning to `Cn1sc(Cl)cc1=O`, the AC50 is 20 µM (active).
For `C[C@]12CCC(=O)C[C@@H]1CC[C@@H]1[C@@H]2CC[C@]2(C)[C@@H](O)CC[C@@H]12`, the result was inactive.
Take `CC12CC1(C)C(=O)N(c1cc(Cl)cc(Cl)c1)C2=O` (stereo not given): the result was inactive.
`ClC1=C(Cl)[C@]2(Cl)[C@H]3[C@H]([C@H]4C=C[C@H]3C4)[C@@]1(Cl)C2(Cl)Cl`: the outcome was inactive.
For the molecule `C(=NC1CCCCC1)=NC1CCCCC1`, the AC50 is 3.97 µM (active).
On to `Cc1ccccc1N`, for which the outcome was inactive.
Still for that read-out and setting: as for `ClC(Cl)=C(Cl)C(Cl)=C(Cl)Cl`, the entry is “inactive”; as for `Nc1cccc2ccccc12`, “inactive”.
Consider `Oc1c(I)cc(I)cc1I`, for which the AC50 was 14.7 µM (active).
On to `CCOP(=S)(OCC)Oc1ccc(S(C)=O)cc1` (stereo not given), for which the result was inactive.
On to `NC(=S)Nc1ccccc1`, for which the result was inactive.
For `C=C(C)C(=O)[O][Sn]([CH2]CCC)([CH2]CCC)[CH2]CCC`, the AC50 is 0.147 µM (active).
Turning to `O=C(O)C(F)(F)C(F)(F)C(F)(F)C(F)(F)C(F)(F)C(F)(F)C(F)(F)C(F)(F)C(F)(F)C(F)(F)F`, the result was inactive and the AC50 is 35.3 µM (active).
On to `CCOP(=S)(OCC)Oc1nc(Cl)c(Cl)cc1Cl`, for which the AC50 was 28 µM (active).
On the same count and under the same terms, as for `O=C1C2(Cl)C3(Cl)C4(Cl)C(Cl)(Cl)C5(Cl)C3(Cl)C1(Cl)C5(Cl)C24Cl` (stereo not given), the figure is 19.3 µM (active).
On to `Nc1ncc([N+](=O)[O-])s1`, for which the outcome was inactive.
Regarding `CC1(C)Cc2cccc(O)c2O1`, the result was inactive.
Turning to `CC(C)(C)CC(C)(C)c1ccc(O)cc1`, the AC50 is 9.86 µM (active).
For `CC(=O)[O][Hg][c]1ccccc1`, the AC50 was 1.58 µM (active).
With `CCNc1nc(NC(C)(C)C)nc(SC)n1`, the outcome was inactive.
Turning to `Nc1ccc(-c2ccc(N)c(Cl)c2)cc1Cl`, the outcome was inactive.
Regarding `COC[C@H](C)N(C(=O)CCl)c1c(C)csc1C`, the outcome was inactive.
Consider `COP(=S)(OC)Oc1ccc(Sc2ccc(OP(=S)(OC)OC)cc2)cc1`, for which the AC50 is 30.4 µM (active).
`COP(=S)(OC)Oc1c(Cl)cc(C)cc1Cl`: the outcome was inactive.
On to `CC(=O)C(Cl)C(=O)N(C)C` (stereo not given), for which the concentration at half-maximal activity (AC50) was 25.4 µM (active).
As to `Oc1ccc(-c2ccccc2)cc1`, the result was inactive.
In the case of `CC(C)c1ccc(CO)cc1`, the result was inactive.
With `CCN1CCC2(CC1)COc1cc3c(cc12)N(C(=O)c1ccc(-c2ccc(-c4nnc(C)o4)cc2C)cc1)CC3`, the AC50 was 13.3 µM (active).
Regarding `COc1cc(-c2ccc(N)c(OC)c2)ccc1N`, the AC50 was 11.8 µM (active).
With `CC(C)CCCCCCOC(=O)c1ccccc1C(=O)OCCCCCCC(C)C`, the AC50 is 0.016 µM (active).
On to `O=C(O)CCC(F)(C(F)(F)F)C(F)(F)F`, for which the result was inactive.
For `O=C(Nc1ccc2[nH]ccc2c1)c1cc2cc(F)ccc2n1Cc1cccc(F)c1`, the half-maximal activity concentration (AC50) is 12.8 µM (active).
As for `CC(=O)OC(c1ccccc1)C(Cl)(Cl)Cl` (stereo not given), the AC50 was 20 µM (active) and the result was inactive.
As to `O=S(=O)(c1ccc(Cl)cc1)c1ccc(Cl)cc1`, the outcome was inactive.
Turning to `CC(C)(OO)c1ccccc1`, the outcome was inactive.
`O=C(O)C(F)(F)C(F)(F)C(F)(F)C(F)(F)C(F)(F)C(F)(F)F`: the outcome was inactive.
